Measured values from PubChem BioAssay (Tox21).
Several values for one entry are separate records, joined by “and”; a condition that tells them apart may be missing. Identical values can stand only once. Records with an inconclusive call do not appear. Activity calls are given as the source filed them. Unless noted, calls come from the whole dose curve; as a rule, active = well fitted curve in the direction sought with a large enough effect in the repeat runs; inconclusive = weak or mixed curves; inactive = no such curve, though single readings can be large; an effect the other way counts as inactive or inconclusive.

How the values were obtained:
[1] = qHTS assay to identify small molecule antagonists of the estrogen receptor alpha (ER-alpha) signaling pathway using the BG1 cell line in the presence of 0.1 nM 17-beta-estradiol - cell viability counter screen (AID 1259241); note: nearly all actives have a fitted effect of over 40% in size; note: potency is the fitted concentration of half-maximal effect
Method in brief: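 Live-cell protease activity (CellTiter-Fluor fluorescence, 30 min) was read in the same wells after VM7Luc4E2 cells had been exposed to compounds with 0.1 nM 17beta-estradiol for 22 hr at 37C.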

[2] = qHTS assay to identify small molecule antagonists of the androgen receptor (AR) signaling pathway using the MDA cell line in the presence of 0.5 nM R1881 - cell viability counter screen (AID 1259242); note: nearly all actives have a fitted effect of over 45% in size
Method in brief: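 Viability of MDA-kb2 cells was multiplexed with the luciferase AR readout; after 16 hr with compounds and R1881 at 0.5 nM final, CellTiter-Fluor fluorescence was recorded.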

[3] = qHTS assay to identify small molecule phospholipidosis (PLD) inducers (AID 1259344; active = well fitted curve in the direction sought with a large enough effect; an effect the other way counts as inactive or inconclusive; note: potency is the fitted concentration of half-maximal effect)
Method in brief: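 HepG2 cells grown on collagen I take up LipidTOX Red while exposed to compound for 24 h; after fixation they are imaged at 20x and pit metrics are extracted.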

[4] = qHTS assay to identify small molecule HDAC inhibitors - cell viability counter screen (AID 1259365); note: series mostly up to about 92 µM; nearly all actives have a fitted effect of over 50% in size
Method in brief: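 HCT-116 (wild type), 1,500 cells/well, overnight 37C/5% CO2; compound in DMSO 2hr; CellTiter-Glo 30min RT; luminescence read.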

[5] = qHTS assay to identify small molecule antagonists of the sonic hedgehog signaling (Shh) pathway - cell viability counter screen (AID 1259367); note: nearly all actives have a fitted effect of over 55% in size; note: potency is the fitted concentration of half-maximal effect
Method in brief: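 After a 4 hr settling period, 3T3 Gli1-Luc cells were treated with DMSO-dissolved chemicals and conditioned medium, kept 24 hr at 37C in 5% CO2, and assayed for viability by CellTiter-Fluor fluorescence following 1 hr reagent incubation.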

[6] = qHTS assay to identify small molecule antagonists of the sonic hedgehog signaling (Shh) pathway (AID 1259369; calls by dose curve; note: nearly all actives have a fitted effect of over 45% in size; note: potency is the fitted concentration of half-maximal effect)
Method in brief: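 For antagonist detection, the reporter line received test compounds together with conditioned medium, incubated 24hr at 37 C, 5% CO2, then luminescence was recorded following 30min room-temperature luciferase reagent incubation.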

[7] = molecular target: Estrogen receptor beta (Homo sapiens) (UniProt Q92731); assay: qHTS assay to identify small molecule agonists of the estrogen receptor beta (ER-beta) signaling pathway (AID 1259377; active = well fitted activation curve with a large enough effect in the signal ratio in the repeat runs, not every such curve was filed as active; the % refers to the signal ratio)
Estrogen receptor beta (Homo sapiens), sequence (Q92731 whole entry, looked up): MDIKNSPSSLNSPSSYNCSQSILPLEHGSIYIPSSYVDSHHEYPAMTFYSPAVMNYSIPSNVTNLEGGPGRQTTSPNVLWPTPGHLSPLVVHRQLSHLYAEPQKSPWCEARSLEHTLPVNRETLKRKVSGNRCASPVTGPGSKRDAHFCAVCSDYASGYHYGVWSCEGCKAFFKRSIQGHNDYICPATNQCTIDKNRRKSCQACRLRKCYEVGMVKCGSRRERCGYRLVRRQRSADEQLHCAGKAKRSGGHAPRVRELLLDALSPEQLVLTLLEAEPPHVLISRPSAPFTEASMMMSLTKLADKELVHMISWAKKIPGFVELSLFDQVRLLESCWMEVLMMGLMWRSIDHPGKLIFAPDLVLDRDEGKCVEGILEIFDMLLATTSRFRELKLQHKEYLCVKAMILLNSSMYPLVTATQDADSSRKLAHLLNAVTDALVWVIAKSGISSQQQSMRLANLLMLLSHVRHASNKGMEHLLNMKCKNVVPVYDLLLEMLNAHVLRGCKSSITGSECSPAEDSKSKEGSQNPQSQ
Method in brief: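 Beta-lactamase reporter readout: fluorescence of LiveBLAzer B/G FRET substrate after 2 h at room temperature, following 16 h compound treatment of ER-beta-UAS-bla HEK293T cells at 37C in 2% charcoal-stripped FBS medium.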

[8] = qHTS assay to identify small molecule agonists of the androgen receptor (AR) signaling pathway in the presence of an antagonist - cell viability counter screen (AID 1259379); note: nearly all actives have a fitted effect of over 25% in size; note: potency is the fitted concentration of half-maximal effect
Method in brief: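 Seed MDA-kb2 at 3,000 cells/well; incubate 5 hr, 37C, 0% CO2. Add nilutamide to 3.0uM final, then pin compounds at 15 concentrations. Incubate 16 hr. Add CellTiter-Fluor at 15 hr, read fluorescence after 1 hr.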

[9] = molecular target: Estrogen receptor (Homo sapiens) (UniProt P03372); assay: qHTS assay to identify small molecule antagonists of the estrogen receptor alpha (ER-alpha) signaling pathway using the BG1 cell line in the presence of 0.1 nM 17-beta-estradiol (AID 1259244); note: nearly all actives have a fitted effect of over 50% in size
Estrogen receptor (Homo sapiens), sequence (P03372 whole entry, looked up): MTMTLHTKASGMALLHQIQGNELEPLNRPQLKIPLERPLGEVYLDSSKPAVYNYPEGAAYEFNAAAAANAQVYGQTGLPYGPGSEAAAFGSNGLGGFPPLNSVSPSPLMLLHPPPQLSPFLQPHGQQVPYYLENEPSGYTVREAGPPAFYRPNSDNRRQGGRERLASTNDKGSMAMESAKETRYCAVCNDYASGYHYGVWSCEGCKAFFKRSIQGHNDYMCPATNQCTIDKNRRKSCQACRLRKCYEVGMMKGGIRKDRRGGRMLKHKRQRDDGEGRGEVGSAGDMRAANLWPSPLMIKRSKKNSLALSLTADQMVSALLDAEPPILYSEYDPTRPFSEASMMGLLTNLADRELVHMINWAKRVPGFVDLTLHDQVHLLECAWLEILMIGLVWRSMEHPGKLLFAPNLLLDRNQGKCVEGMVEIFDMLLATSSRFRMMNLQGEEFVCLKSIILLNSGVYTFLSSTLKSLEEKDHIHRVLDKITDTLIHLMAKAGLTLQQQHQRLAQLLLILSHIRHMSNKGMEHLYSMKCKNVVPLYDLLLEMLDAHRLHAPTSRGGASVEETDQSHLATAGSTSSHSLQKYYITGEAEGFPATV
Method in brief: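 Estradiol at 0.1 nM (final) stimulates the endogenous ER-alpha of VM7Luc4E2 cells carrying an ERE-driven luciferase; compounds are co-incubated 22 h at 37C and luciferase output quantified by luminescence.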

[10] = qHTS assay to identify small molecule agonists of the sonic hedgehog signaling (Shh) pathway - cell viability counter screen (AID 1259366); note: nearly all actives have a fitted effect of over 50% in size; note: potency is the fitted concentration of half-maximal effect
Method in brief: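 CellTiter-Fluor fluorescence read-out, 1 hr at 37C, added after 23hr compound exposure. Cells: 3T3 Gli1-Luc, an NIH/3T3 clone with stably integrated Gli1-Luc reporter, plated 4hr before compound.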

[11] = qHTS assay to identify small molecule agonists of the sonic hedgehog signaling (Shh) pathway (AID 1259368; calls by dose curve;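 note: NIH/3T3-derived 3T3Gli1-Luc cells carrying a stable Gli1-driven firefly luciferase reporter; series mostly up to about 92 µM; nearly all actives have a fitted effect of over 15% in size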)
Method in brief: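 A Gli1 transcriptional response element controlled firefly luciferase in 3T3Gli1-Luc cells. Compounds and a positive control were added 4 hr after plating, and cells were incubated a further 24 hr at 37 C before luminescence detection.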

[12] = qHTS assay to identify small molecule agonists of the estrogen receptor beta (ER-beta) signaling pathway - cell viability counter screen (AID 1259380); note: nearly all actives have a fitted effect of over 30% in size; note: potency is the fitted concentration of half-maximal effect
Method in brief: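 CellTiter-Glo read, 30 min RT, same wells as bla assay; cells ER-beta-UAS-bla HEK293T; 16 hr compound, 37C; medium 2% charcoal-stripped FBS.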

[13] = molecular target: Estrogen receptor (Homo sapiens) (UniProt P03372); assay: qHTS assay to identify small molecule agonists of the estrogen receptor alpha (ER-alpha) signaling pathway in the presence of an antagonist (AID 1259383; calls by dose curve; note: nearly all actives have a fitted effect of over 15% in size; note: potency is the fitted concentration of half-maximal effect; for activation: top concentration of the series differs between compounds)
Method in brief: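 Stably transfected VM7Luc4E2 reporter cells, kept 5 days in charcoal-stripped serum, received ICI-182,780 at 10.0nM final before compound addition. Following 22hr incubation at 37C and 5% CO2, luciferase signal was read by luminescence.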

[14] = qHTS assay to identify small molecule agonists or antagonists of the thyroid stimulating hormone receptor (TSHR) signaling pathway - wild type cell line counter screen (AID 1259384; calls by dose curve)
Method in brief: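 Wild-type HEK293 cells were plated 18 h at 37 C/5% CO2, pin-dosed with compound plus Ro20-1724 medium, held 30 min at room temperature, then given cAMP-d2 and anti-cAMP-cryptate; fluorescence was read after 1 h. Fifteen concentrations, triplicate.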

[15] = qHTS assay to identify small molecule HDAC inhibitors (AID 1259364); note: potency is the fitted concentration of half-maximal effect;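 note: wild-type HCT-116 cells with endogenous class I/II HDAC activity; nearly all actives have a fitted effect of over 45% in size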
Method in brief: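 Read-out: luminescence of HDAC-Glo I/II reagent, 30 min RT, reflecting class I/II deacetylase activity in whole HCT-116 cells pre-exposed 2 h to DMSO-dissolved compounds.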

[16] = qHTS assay to identify small molecule antagonists of the estrogen receptor beta (ER-beta) signaling pathway - cell viability counter screen (AID 1259382); note: nearly all actives have a fitted effect of over 55% in size; note: potency is the fitted concentration of half-maximal effect
Method in brief: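 In this multiplexed counter screen, cells were seeded at 2,000 per well in medium with 2% charcoal-stripped FBS and incubated 6 hr before compound and 1nM final E2 were added. Sixteen hours later, ATP-based luminescence reported viability.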

[17] = molecular target: Androgen receptor (Homo sapiens) (UniProt P10275); assay: qHTS assay to identify small molecule agonists of the androgen receptor (AR) signaling pathway in the presence of an antagonist (AID 1259381; calls by dose curve; note: nearly all actives have a fitted effect of over 15% in size)
Androgen receptor (Homo sapiens), sequence (P10275 whole entry, looked up): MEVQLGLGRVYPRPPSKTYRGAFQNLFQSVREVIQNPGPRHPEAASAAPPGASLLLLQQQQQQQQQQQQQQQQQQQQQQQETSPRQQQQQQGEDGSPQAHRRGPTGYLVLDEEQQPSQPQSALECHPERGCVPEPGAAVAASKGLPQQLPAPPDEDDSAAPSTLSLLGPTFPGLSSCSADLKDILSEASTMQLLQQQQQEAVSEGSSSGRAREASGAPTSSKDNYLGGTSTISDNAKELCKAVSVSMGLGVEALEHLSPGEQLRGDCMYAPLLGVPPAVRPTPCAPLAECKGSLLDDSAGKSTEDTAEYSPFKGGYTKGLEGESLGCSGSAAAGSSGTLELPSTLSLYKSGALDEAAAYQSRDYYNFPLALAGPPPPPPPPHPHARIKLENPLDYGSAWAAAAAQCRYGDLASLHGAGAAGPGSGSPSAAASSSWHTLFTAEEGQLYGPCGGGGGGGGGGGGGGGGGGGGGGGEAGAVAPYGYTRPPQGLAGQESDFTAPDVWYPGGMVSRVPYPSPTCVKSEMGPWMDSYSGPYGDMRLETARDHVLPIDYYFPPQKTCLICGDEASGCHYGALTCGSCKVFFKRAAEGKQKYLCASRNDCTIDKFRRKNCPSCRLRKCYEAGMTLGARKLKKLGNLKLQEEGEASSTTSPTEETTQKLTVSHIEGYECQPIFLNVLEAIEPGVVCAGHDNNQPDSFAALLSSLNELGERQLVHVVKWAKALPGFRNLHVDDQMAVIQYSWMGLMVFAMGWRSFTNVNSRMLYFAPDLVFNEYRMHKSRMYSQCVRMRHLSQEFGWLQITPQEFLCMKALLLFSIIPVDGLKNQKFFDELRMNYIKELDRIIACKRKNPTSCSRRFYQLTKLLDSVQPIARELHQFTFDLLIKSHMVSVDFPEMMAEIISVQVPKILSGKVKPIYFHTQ
Method in brief: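 Test compounds at 15 concentrations were incubated for 16hr with MDA-kb2 reporter cells in presence of 3.0uM nilutamide (final). Signal: ONE-Glo luciferase luminescence.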

[18] = molecular target: Thyrotropin receptor (Homo sapiens) (UniProt P16473); assay: qHTS assay to identify small molecule antagonists of the thyroid stimulating hormone receptor (TSHR) signaling pathway (AID 1259385; calls by dose curve; note: nearly all actives have a fitted effect of over 20% in size; note: potency is the fitted concentration of half-maximal effect)
Thyrotropin receptor (Homo sapiens), sequence (P16473 whole entry, looked up): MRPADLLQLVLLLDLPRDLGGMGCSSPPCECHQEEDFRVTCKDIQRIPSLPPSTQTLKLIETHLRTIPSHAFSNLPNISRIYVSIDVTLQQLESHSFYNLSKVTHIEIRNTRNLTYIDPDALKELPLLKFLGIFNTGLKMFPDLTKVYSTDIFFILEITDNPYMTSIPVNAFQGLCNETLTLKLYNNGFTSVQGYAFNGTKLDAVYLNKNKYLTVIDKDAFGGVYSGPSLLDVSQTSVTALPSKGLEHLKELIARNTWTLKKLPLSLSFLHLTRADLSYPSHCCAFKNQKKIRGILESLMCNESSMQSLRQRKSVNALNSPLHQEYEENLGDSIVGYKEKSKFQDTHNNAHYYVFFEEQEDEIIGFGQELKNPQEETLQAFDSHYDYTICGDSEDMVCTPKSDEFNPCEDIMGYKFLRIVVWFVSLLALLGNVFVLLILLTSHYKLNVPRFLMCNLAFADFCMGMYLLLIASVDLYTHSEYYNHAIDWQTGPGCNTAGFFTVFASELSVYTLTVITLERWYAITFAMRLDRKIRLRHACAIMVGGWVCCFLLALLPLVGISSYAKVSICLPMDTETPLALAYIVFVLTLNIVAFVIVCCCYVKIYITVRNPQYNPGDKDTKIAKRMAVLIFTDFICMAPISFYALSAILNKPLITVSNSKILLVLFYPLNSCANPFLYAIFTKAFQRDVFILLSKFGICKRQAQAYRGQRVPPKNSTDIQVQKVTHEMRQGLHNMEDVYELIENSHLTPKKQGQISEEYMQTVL
Method in brief: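 TSHR-HEK293 cells were plated and held 18 h at 37C/5% CO2, then given compound plus Ro20-1724 and stimulated with TSH at 1.5 ng/mL final. After 30 min at room temperature, cAMP was detected with cAMP-d2/anti-cAMP-cryptate (1 h) by fluorescence.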

[19] = molecular target: Estrogen receptor beta (Homo sapiens) (UniProt Q92731); assay: qHTS assay to identify small molecule antagonists of the estrogen receptor beta (ER-beta) signaling pathway (AID 1259378; active = well fitted inhibition curve with a large enough effect in the signal ratio in the repeat runs, not every such curve was filed as active; the % refers to the signal ratio)
Method in brief: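 ER-beta-UAS-bla HEK293T (GripTite) cells in 2% charcoal-stripped FBS medium were preincubated 6 hr at 37C, dosed with compound, then stimulated with 1 nM E2 (final) for 16 hr; beta-lactamase reporter read by B/G FRET fluorescence after 2 hr substrate loading.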

Measured: Potency

S=c1[nH]c2ccccc2s1
active: [5] 48.6 µM | [6] 21.7 µM
inactive: [1] | [2] | [3] | [4] | [7] | [8]

NNc1nc(-c2ccccc2)cs1
active: [12] 25 µM
not listed: [3] | [8] | [15] | [16] | [17] | [18] | [19]
inactive: all other assays above

Clc1ccc2cc3ccccc3cc2c1
active: [15] 54.4 µM
not listed: [3] | [4] | [7] | [14] | [17] | [18] | [19]
inactive: all other assays above

CN1CCC(Nc2ncc3ncnc(Nc4ccc(F)c(Cl)c4)c3n2)CC1
active: [3] 11.2 µM | [10] 29.8 µM | [6] 6.68 µM | [12] 11.9 µM | [18] 29.8 µM
inactive: [1] | [2] | [15] | [4] | [11] | [8] | [17] | [14]

c1ccc(CSCc2ccccc2)cc1
active: [15] 24.3 µM
inactive: [1] | [2] | [4] | [10] | [5] | [11] | [6] | [8] | [12] | [16]

CC(C)(C)c1ccc(C(=O)O)cc1
not listed: [3] | [9] | [13] | [16] | [17] | [19]
inactive: all other assays above

C[C@H]1[C@H]2CC[C@H]3[C@@H]4CC=C5C[C@@H](N(C)C)CC[C@]5(C)[C@H]4CC[C@]23CN1C
not listed: [8] | [9] | [13]
inactive: all other assays above

Cc1c(C)c2c(c(C)c1OC(=O)CCC(=O)O)CC[C@@](C)(CCC[C@H](C)CCC[C@H](C)CCCC(C)C)O2
active: [8] 27.6 µM
not listed: [7] | [9] | [12] | [13] | [16] | [17] | [19]
inactive: all other assays above

C[n+]1ccn(Cc2ccccc2)c1
not listed: [3] | [8] | [9] | [14] | [17]
inactive: all other assays above

CCOC(=O)/C=C(C)/C=C/C=C(C)/C=C/c1c(C)cc(OC)c(C)c1C
not listed: [7] | [9] | [17] | [19]
inactive: all other assays above

CCC1OCC(COc2ccc(Oc3ccccc3)cc2)O1 (centres undefined)
inactive: [1] | [2] | [4] | [11] | [7] | [19] | [8] | [16] | [14]
active: [15] 17.2 µM | [5] 61.1 µM

C/C=C1/C(=O)C[C@H]2[C@@H]3CCC4=CC(=O)CC[C@]4(C)[C@H]3CC[C@]12C
active: [8] 54.3 µM
inactive: [1] | [2] | [15] | [4] | [5] | [11] | [16] | [13]

C=C(C)C(=O)OCC[N+](C)(C)C
not listed: [3] | [5] | [9] | [13] | [18]
inactive: all other assays above

C[C@H](CCC(=O)O)[C@H]1CC[C@H]2[C@@H]3CC[C@@H]4C[C@H](O)CC[C@]4(C)[C@H]3CC[C@]12C
inactive: [1] | [2] | [9] | [15] | [10] | [5] | [11] | [8] | [13]
active: [12] 48.4 µM and 48.6 µM | [16] 19.3 µM

COc1cc(/C=C/C(=O)O[C@H]2CC[C@]34C[C@]35CC[C@]3(C)[C@@H]([C@H](C)CCC=C(C)C)CC[C@@]3(C)[C@@H]5CC[C@H]4C2(C)C)ccc1O
not listed: [4] | [7] | [9] | [13] | [14] | [17] | [18] | [19]
inactive: all other assays above

CCCN(CCC)C(=O)C(CCC(=O)OCCCN1CCN(CCOC(=O)Cc2c(C)n(C(=O)c3ccc(Cl)cc3)c3ccc(OC)cc23)CC1)NC(=O)c1ccccc1 (centres undefined)
active: [1] 13.3 µM | [10] 11.9 µM | [5] 10.6 µM | [6] 9.44 µM | [13] 11.9 µM
inactive: [2] | [9] | [15] | [11] | [8] | [14]

CCCC1O[C@@H]2C[C@H]3[C@@H]4CCC5=CC(=O)C=C[C@]5(C)[C@H]4[C@@H](O)C[C@]3(C)[C@]2(C(=O)CO)O1 (some centres undefined)
inactive: [1] | [2] | [3] | [15] | [4] | [11] | [7] | [8] | [16]
active: [5] 38.6 µM | [6] 7.7 µM
